Assay outcomes from PubChem.
This excerpt belongs to a sample that is enriched for hits.
Tgondii IFNg – inhibitors of Toxoplasma gondii growth with IFN-gamma | Toxoplasma gondii growth in IFN-gamma-treated host cells; hits give low values | activity change, negative = inhibition, % (no concentration beside the values) | 69,000 tested, 3.8% active; in the data active = activity change below about -70%, passing the limit was not always enough;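 also: host cells are HeLa cells infected with Toxoplasma gondii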
A number is an active result; - = inactive; ! = a repeat was not active.

SMILES | Tgondii IFNg
Cn1ncc(-c2nc(-c3ccc(Cl)cc3)cs2)c1N | -83
Cc1cccnc1CC(C)N(C)C(=O)c1cc(-c2ccccc2)on1 (configuration not stated) | -
Cc1cccc(-c2nc(C)c(CCNC(=O)C(=O)Nc3c(C)cc(C)cc3C)s2)c1 | -79
COc1ccc(-c2nc3c(s2)CN(S(=O)(=O)c2ccc(C)cc2)CC3)cc1 | -76
Cc1ccc(S(=O)(=O)N2CCC3(CC2)NCCN=C3NCc2cc(F)cc(F)c2)cc1C | -
CCC(CO)NC(=O)c1ncn2c(C3CCN(C(=O)C4CCCC4)CC3)ccnc12 (configuration not stated) | -
CN(CCOc1ccc(CC(Nc2ccccc2C(=O)c2ccccc2)C(=O)O)cc1)c1ccccn1 (configuration not stated) | -
Cc1oc(-c2ccc(NC(=O)c3ccccc3Cl)cc2)nc1Cn1cccn1 | -100.0
Cc1oc(-c2ccc(NC(=O)/C=C/c3ccccc3)cc2)nc1Cn1cccn1 | -86.9
O=C(c1cncc(NS(=O)(=O)c2ccccc2)c1)N1CCN(Cc2ccc3c(c2)OCO3)CC1 | -
COc1cccc2c1OCCCN(S(=O)(=O)NCc1ccccc1)C2 | -
Cc1ccccc1NC(=O)C(=O)NCCc1csc(-c2ccc(F)cc2)n1 | -
Cc1occc1C(=O)N1CCOCC2(CCN(Cc3nccn3C)C2)C1 (configuration not stated) | -77.7
CCOC(=O)c1nc(-c2cccc(-n3cccc3)c2)no1 | -
CN(C)S(=O)(=O)c1ccc2c(c1)cc(C(=O)NC1CCCCCC1)n2Cc1ccncc1 | -
CO[C@@H]1CN(C)C(=O)c2cc(NC(=O)c3cccc(F)c3)ccc2OC[C@@H](C)N(C)C[C@H]1C | -
CCOC(=O)c1c(NC(=S)NC(=O)c2ccccc2)sc(C)c1C | -73.4
Cc1nc(C(F)(F)F)ccc1C(=O)Nc1nc2ccsc2c(=O)s1 | -
O=C(c1ccn[nH]1)N1CCC2(CC(=O)N(c3ccc(F)c(F)c3)C2)C1 (configuration not stated) | -
CCCCOc1c(C(=O)c2c(F)cc(C)cc2F)cnc2n[nH]cc12 | -91.5
C=CC(=O)Nc1cccc(Oc2nc(Nc3ccc(N4CCN(C)CC4)cc3)ncc2Cl)c1 | -
C=Cn1c(C(=O)C(F)(F)F)ccc1-c1ccc(OC)cc1 | -
CN1CCN(c2ccc3ccc(C(=O)Nc4cccc(F)c4)cn23)CC1 | -
CCS(=O)(=O)N1CCCn2c(nc(Cn3cncn3)cc2=O)C1 | -
Cc1ccc(-c2coc(-c3ccc(NC(=O)c4sccc4C)cc3)n2)c(C)c1 | -
SMILES | Tgondii IFNg
CC(C)(C)C(=O)NCCc1csc(-c2ccc(C(F)(F)F)cc2)n1 | -
Cc1cc(NC(=O)CSc2nnc(-c3cccs3)o2)n(-c2ccccc2)n1 | -
COc1ccc(CCN2C(=O)N(C)C(=O)C23CCN(Cc2cnn(-c4ccc(F)cc4)c2)CC3)cc1 | -
Cc1ccccc1CC(=O)Nc1ccc(-c2nc(Cn3cccn3)c(C)o2)cc1 | -
CN1C[C@H](C(=O)N[C@]2(C)O[C@@]3(O)[C@@H]4CCCN4C(=O)[C@H](Cc4ccccc4)N3C2=O)C[C@@H]2c3cccc4[nH]cc(c34)C[C@H]21 | -
COC(=O)C[C@](O)(CCCC(C)(C)O)C(=O)O[C@@H]1C(OC)=C[C@]23CCCN2CCc2cc4c(cc2[C@H]13)OCO4 | -82
COc1ccc(-c2nc(C)c(-c3ccc(SCc4c(F)cccc4Cl)nn3)s2)cc1 | -
CCCS(=O)(=O)N1CCc2ncc(Cn3cccn3)n2CC1 | -
Cc1ccc(C)c(C(NC(=O)Cc2c(C)noc2C)c2ccncc2)c1 (configuration not stated) | -
Cc1c(NC(=O)c2ncoc2-c2ccc(F)cc2)c(=O)n(-c2ccccc2)n1C | -
COc1ccc(C(C)NC(=O)c2c3c(nn2C)CCCC3)cc1F (configuration not stated) | -77
Cc1cc(C)n(CCCN(C)c2nc(-c3ccccc3)nc3c2CCNC3)n1 | -
Cn1nc(CN2CCCn3cncc3C2)c2c(Cl)cccc21 | -
O=S(=O)(NC1CCOC2(CCN(Cc3ccccc3F)CC2)C1)C1CC1 (configuration not stated) | -
O=c1cc(N2CCNCC2)oc2c(-c3ccccc3)cccc12 | -84.8!
CCc1nc(OCC(=O)Nc2cc(Cl)c(OC)cc2OC)c2ccccc2n1 | -
N#Cc1ccc(N2CCC3(CC2)CC(c2cccnc2)CO3)cc1 (configuration not stated) | -
Cc1ccc(Cl)cc1NC(=O)c1nnn(Cc2nc(-c3ccc(Cl)cc3)oc2C)c1C | -
C=CCOCc1cncc2c1CCN(C(=O)C1CCOCC1)C2 | -
C=CCN(CC1=CCCN(C)C1)C(=O)COC | -
CC(C)n1cnc2c(-c3cccnc3)nc(C3CCN(Cc4ccccn4)CC3)cc21 | -
Cc1ccc(Nc2nc(C(=O)Nc3ccccc3Cl)nc3ccccc23)cc1 | -
O=C(NC1CCCC1)c1nc(Nc2ccc(F)cc2)c2ccccc2n1 | -
CC(=O)N1C[C@@H]2[C@H](C1)c1ccccc1[C@H]2NC(=O)c1cccs1 | -
